Drawing on paper PMC7862700, “An all-to-all approach to the identification of sequence-specific readers for epigenetic DNA modifications on cytosine”, this text covers binding signal for 7 sequences.

Common to all, as to assay: DAPPL (digital affinity profiling via proximity ligation, sequencing); 10 mM Tris-HCl pH 7.5, 50 mM NaCl, 1 mM DTT, 4% glycerol, room temperature, 30 min; GST-TFs on glutathione beads, 16-mer random dsDNA library, 0.1% formaldehyde crosslink after washing; high values mean tight binding
What all share (conditions): protein: recombinant; tags: N-terminal GST; dsDNA, one strand shown

One assay deals with T1, ERF (Homo sapiens, UniProt P50548 1-548).
T1 sequence: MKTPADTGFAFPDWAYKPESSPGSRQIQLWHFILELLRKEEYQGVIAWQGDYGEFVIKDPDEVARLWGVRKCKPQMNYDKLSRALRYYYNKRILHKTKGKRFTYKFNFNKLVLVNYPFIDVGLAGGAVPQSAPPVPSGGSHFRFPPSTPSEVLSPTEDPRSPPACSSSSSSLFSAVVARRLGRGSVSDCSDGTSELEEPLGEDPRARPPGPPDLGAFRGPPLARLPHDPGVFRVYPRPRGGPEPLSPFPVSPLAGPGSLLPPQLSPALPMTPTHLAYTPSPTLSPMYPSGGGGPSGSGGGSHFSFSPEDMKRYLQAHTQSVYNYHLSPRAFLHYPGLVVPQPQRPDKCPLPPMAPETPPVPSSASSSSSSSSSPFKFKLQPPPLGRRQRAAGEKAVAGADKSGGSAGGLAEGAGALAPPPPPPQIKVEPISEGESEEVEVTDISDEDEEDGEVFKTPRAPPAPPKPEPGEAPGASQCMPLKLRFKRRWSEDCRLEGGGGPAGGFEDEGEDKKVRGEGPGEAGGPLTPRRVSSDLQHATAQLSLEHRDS
In short, it runs like this:
(§1)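 Each value of binding signal is a hexamer's read frequency for a factor divided by the same hexamer's frequency in the tag-only sample. Barcoded, bead-captured GST fusions of human transcription factors made in yeast were pooled with that sample and incubated with 200 nmole of a random double-stranded 16-mer DNA library in Tris/NaCl/DTT/glycerol buffer at room temperature for 30 min. Washing, 0.1% formaldehyde crosslinking, proximity ligation, PCR and Illumina NextSeq500 sequencing followed.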

The next assay deals with T2, ETV3L (Homo sapiens, UniProt Q6ZN32 1-361).
T2 sequence: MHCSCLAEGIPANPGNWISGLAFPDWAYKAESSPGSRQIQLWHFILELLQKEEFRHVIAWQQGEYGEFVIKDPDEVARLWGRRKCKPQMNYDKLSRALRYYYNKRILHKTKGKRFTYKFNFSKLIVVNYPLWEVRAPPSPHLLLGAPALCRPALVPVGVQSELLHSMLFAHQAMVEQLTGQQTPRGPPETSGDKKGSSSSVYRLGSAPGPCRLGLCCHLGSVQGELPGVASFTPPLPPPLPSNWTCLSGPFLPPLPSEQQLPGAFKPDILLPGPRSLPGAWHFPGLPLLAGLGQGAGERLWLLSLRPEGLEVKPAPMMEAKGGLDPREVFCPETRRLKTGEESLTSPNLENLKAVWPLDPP
In a few lines: as §1

A further assay deals with T3, ETS2 (Homo sapiens, UniProt P15036 1-469).
T3 sequence: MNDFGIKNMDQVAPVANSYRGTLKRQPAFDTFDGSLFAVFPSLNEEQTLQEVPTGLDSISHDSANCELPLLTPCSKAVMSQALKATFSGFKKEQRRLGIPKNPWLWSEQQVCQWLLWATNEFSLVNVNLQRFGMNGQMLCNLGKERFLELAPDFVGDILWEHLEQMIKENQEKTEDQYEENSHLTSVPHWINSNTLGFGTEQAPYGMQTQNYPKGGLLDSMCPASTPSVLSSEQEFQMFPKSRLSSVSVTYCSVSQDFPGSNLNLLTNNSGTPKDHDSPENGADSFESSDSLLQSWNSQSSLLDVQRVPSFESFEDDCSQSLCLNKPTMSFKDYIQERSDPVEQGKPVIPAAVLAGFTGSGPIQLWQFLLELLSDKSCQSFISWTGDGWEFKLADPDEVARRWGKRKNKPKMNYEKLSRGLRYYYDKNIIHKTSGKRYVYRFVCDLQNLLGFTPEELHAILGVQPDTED
In short, it runs like this: as §1

The target in a further assay is T4, SPDEF (Homo sapiens, UniProt O95238 1-335).
T4 sequence: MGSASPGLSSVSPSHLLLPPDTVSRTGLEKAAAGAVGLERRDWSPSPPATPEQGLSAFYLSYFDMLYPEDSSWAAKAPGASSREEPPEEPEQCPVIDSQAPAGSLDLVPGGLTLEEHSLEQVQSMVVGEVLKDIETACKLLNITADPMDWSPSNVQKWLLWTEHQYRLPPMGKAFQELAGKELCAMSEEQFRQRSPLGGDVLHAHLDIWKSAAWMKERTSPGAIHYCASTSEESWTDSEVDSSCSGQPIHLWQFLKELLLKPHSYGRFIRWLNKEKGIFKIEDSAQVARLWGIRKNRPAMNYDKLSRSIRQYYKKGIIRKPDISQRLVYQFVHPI
In short, it runs like this: as §1

A further assay addresses T5, ETV7 (Homo sapiens, UniProt Q9Y603 1-341).
T5 sequence: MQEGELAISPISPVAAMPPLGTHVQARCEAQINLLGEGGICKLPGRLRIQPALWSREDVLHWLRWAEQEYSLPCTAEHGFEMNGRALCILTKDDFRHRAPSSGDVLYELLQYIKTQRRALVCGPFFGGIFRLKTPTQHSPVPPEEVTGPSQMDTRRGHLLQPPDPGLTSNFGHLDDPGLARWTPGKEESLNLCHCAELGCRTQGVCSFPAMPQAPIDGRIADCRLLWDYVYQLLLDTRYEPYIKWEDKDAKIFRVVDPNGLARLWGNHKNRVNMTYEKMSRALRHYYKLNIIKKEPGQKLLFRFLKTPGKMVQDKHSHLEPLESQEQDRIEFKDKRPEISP
In a few lines: as §1

The target in another assay is T6, ELF5 (Homo sapiens, UniProt Q9UKW6-2 1-255).
T6 sequence: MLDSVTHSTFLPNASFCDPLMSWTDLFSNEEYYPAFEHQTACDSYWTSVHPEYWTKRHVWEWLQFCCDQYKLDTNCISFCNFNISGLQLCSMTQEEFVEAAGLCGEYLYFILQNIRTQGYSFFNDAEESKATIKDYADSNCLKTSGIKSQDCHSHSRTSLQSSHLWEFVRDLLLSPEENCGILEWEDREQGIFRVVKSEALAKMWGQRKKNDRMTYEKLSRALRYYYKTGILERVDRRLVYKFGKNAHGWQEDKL
In a few lines: as §1

Another assay has as its target T7, ETV3 (Homo sapiens, UniProt P41162-2 1-143).
T7 sequence: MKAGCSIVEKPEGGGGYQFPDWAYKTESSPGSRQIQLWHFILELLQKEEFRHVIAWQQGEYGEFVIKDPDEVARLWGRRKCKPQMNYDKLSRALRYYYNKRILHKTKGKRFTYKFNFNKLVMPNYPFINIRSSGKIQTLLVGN
In short, it runs like this:
as §1

For a further assay, the target named is ETV6 (Homo sapiens, UniProt P41212 1-452). In a few lines: as §1
Sequence of ETV6 (P41212 whole entry): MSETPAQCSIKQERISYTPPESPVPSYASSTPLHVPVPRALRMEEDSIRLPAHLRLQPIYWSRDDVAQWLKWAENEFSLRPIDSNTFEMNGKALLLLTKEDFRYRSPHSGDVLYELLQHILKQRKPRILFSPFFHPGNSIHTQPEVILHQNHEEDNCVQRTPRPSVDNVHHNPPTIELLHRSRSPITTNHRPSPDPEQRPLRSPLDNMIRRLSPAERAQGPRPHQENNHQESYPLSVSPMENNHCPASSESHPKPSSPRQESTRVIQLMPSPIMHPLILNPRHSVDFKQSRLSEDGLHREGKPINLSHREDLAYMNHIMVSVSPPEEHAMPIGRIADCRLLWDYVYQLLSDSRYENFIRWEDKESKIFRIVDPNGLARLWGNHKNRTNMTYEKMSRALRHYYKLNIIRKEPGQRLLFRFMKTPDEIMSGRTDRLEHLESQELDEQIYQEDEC

With CTTCTA, the binding signal with ERF was 1.5 fold enrichment (6-mer frequency, TF over GST control); with ETV3L, 1.35 fold enrichment (6-mer frequency, TF over GST control); with ETS2 it was 1.53 fold enrichment (6-mer frequency, TF over GST control); with SPDEF, 1.3 fold enrichment (6-mer frequency, TF over GST control); in the assay with ETV7, 1.43 fold enrichment (6-mer frequency, TF over GST control); with ELF5 it was 1.39 fold enrichment (6-mer frequency, TF over GST control). The binding signal is 1.2 fold enrichment (6-mer frequency, TF over GST control) with ETV3 and 1.4 fold enrichment (6-mer frequency, TF over GST control) in the assay with ETV6.
As to ATGTAC, the binding signal is 1.19 fold enrichment (6-mer frequency, TF over GST control) with ERF; 1.32 fold enrichment (6-mer frequency, TF over GST control) in the assay with ETV3L; 1.42 fold enrichment (6-mer frequency, TF over GST control) with ETS2; 1.67 fold enrichment (6-mer frequency, TF over GST control) with SPDEF; 1.41 fold enrichment (6-mer frequency, TF over GST control) with ETV7; 1.28 fold enrichment (6-mer frequency, TF over GST control) with ELF5. The binding signal is 1.19 fold enrichment (6-mer frequency, TF over GST control) with ETV3 and 1.32 fold enrichment (6-mer frequency, TF over GST control) with ETV6.
Consider TAGAAG, for which the binding signal is 1.42 fold enrichment (6-mer frequency, TF over GST control) in the assay with ERF; 1.17 fold enrichment (6-mer frequency, TF over GST control) with ETV3L; 1.12 fold enrichment (6-mer frequency, TF over GST control) in the assay with ETS2; 1.06 fold enrichment (6-mer frequency, TF over GST control) with SPDEF; 1.24 fold enrichment (6-mer frequency, TF over GST control) in the assay with ETV7; 1.12 fold enrichment (6-mer frequency, TF over GST control) with ELF5. Besides, the binding signal with ETV3 was 1.12 fold enrichment (6-mer frequency, TF over GST control); in the assay with ETV6, 1.17 fold enrichment (6-mer frequency, TF over GST control).
ACACGA: the binding signal with ERF was 1.15 fold enrichment (6-mer frequency, TF over GST control); with ETV3L, 1.04 fold enrichment (6-mer frequency, TF over GST control); with ETS2, 1.08 fold enrichment (6-mer frequency, TF over GST control); in the assay with SPDEF, 1.03 fold enrichment (6-mer frequency, TF over GST control); with ETV7, 1.11 fold enrichment (6-mer frequency, TF over GST control); with ELF5 it was 1.03 fold enrichment (6-mer frequency, TF over GST control). In addition, the binding signal with ETV6 is 1.06 fold enrichment (6-mer frequency, TF over GST control).
Consider TGCCAT, for which the binding signal in the assay with ERF was 1.17 fold enrichment (6-mer frequency, TF over GST control); with ETV3L, 1.09 fold enrichment (6-mer frequency, TF over GST control); with ETS2, 1.05 fold enrichment (6-mer frequency, TF over GST control); in the assay with SPDEF, 1.19 fold enrichment (6-mer frequency, TF over GST control); with ETV7, 1.09 fold enrichment (6-mer frequency, TF over GST control); with ELF5 it was 1.08 fold enrichment (6-mer frequency, TF over GST control). Further, the binding signal in the assay with ETV3 is 1.2 fold enrichment (6-mer frequency, TF over GST control); in the assay with ETV6, 1.1 fold enrichment (6-mer frequency, TF over GST control).
On to ATATGA, for which the binding signal with ERF is 1.13 fold enrichment (6-mer frequency, TF over GST control); in the assay with ETV3L it was 1.14 fold enrichment (6-mer frequency, TF over GST control); with ETS2, 1.09 fold enrichment (6-mer frequency, TF over GST control); with SPDEF it was 1.05 fold enrichment (6-mer frequency, TF over GST control); with ETV7 it was 1.12 fold enrichment (6-mer frequency, TF over GST control); in the assay with ELF5, 1.1 fold enrichment (6-mer frequency, TF over GST control). Also, the binding signal with ETV3 was 1.08 fold enrichment (6-mer frequency, TF over GST control); with ETV6, 1.06 fold enrichment (6-mer frequency, TF over GST control).
In the case of CAAATC, the binding signal was 1.12 fold enrichment (6-mer frequency, TF over GST control) in the assay with ERF; 1.1 fold enrichment (6-mer frequency, TF over GST control) in the assay with ETV3L; 1.09 fold enrichment (6-mer frequency, TF over GST control) with ETS2; 1.26 fold enrichment (6-mer frequency, TF over GST control) with SPDEF; 1.13 fold enrichment (6-mer frequency, TF over GST control) with ETV7; 1.08 fold enrichment (6-mer frequency, TF over GST control) in the assay with ELF5. The binding signal in the assay with ETV6 is 1.05 fold enrichment (6-mer frequency, TF over GST control).
